Test results published in PubChem BioAssay (NCI).
“And” between values parts separate entries of the source, which are not always exact repeats. Identical values can stand only once. This is part of a sample that, as a whole, favours compounds with a hit. Of some 79,000 tested, about 15% had one in any assay. Values without a mark were called inactive. The source made the active and inactive calls. No stated cut-off is given here; in the data, active means growth inhibition above about 70%; inactive means the rest.

Assay: NCI Yeast Anticancer Drug Screen. Data for the bub3 strain (AID 167)
Conditions: S. cerevisiae bub3 mutant strain, at 50.0 µM, stronger effect = higher value
Outline: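 Steps: expose the mutant yeast strain to compound; grow alongside vehicle-treated cultures; measure growth; express inhibition against the vehicle cultures.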
`COC(COC(N)=O)C1=C(N2CC2)C(=O)C(C)=C(N2CC2)C1=O` (stereo unspecified) showed a growth inhibition of 24.9%. `Cc1nc(Cl)c(CBr)c(Cl)n1` gave a growth inhibition of 52.5%. In the case of `C[n+]1[se]nc2cc(C(=O)c3ccccc3)ccc21` (tested in a mixture with another compound), the growth inhibition is reported as 99% (active). With `O=C(O)c1ccccc1.[Ag]` the growth inhibition was 91.5% (active). With `CC(=O)[O-].O=C([CH-]C(=O)c1ccccc1)c1ccccc1.O=C([CH-]C(=O)c1ccccc1)c1ccccc1.[Sm+3]` the growth inhibition was 90.8% (active). With `CC(C)(Br)C(=O)C(Br)Br` the growth inhibition was 88.7% (active). For `C=C[C@H]1CN2CC[C@H]1C[C@@H]2[C@@H](O)c1ccnc2ccccc12`, the growth inhibition was -7.5%. Work on `[C-]#[O+].[C-]#[O+].[Ir].[O-]c1ccc2ccccc2c1N=Nc1ccccc1` yielded a growth inhibition of 55.1%. With `O=C(Nc1ccccc1)OC(C[N+](=O)[O-])C(Cl)(Cl)Cl` (stereo unspecified) the growth inhibition was 99.2% (active). With `O=c1c2ccccc2[se]n1-c1cccnc1` the growth inhibition was -6.15%. With `[Pt].c1ccc(P(CCP(c2ccccc2)c2ccccc2)CCP(c2ccccc2)c2ccccc2)cc1` the growth inhibition was 75.7% (active). `CC12CCC(C1)C(C)(C)C2OC(=O)c1ccccc1N` (stereo unspecified) showed a growth inhibition of 18%. With `CC(=O)[O][Hg][c]1cc2c(cc1O)Cc1cc([N+](=O)[O-])ccc1-2` the growth inhibition was 97.6% (active). `OC1(c2ccccc2)CC2CCC(C1)N2CCCC(O)(c1ccccc1)c1ccccc1` (stereo unspecified) gave a growth inhibition of 53.7%. In the case of `ClC1=C(Cl)C(Cl)(Cl)SS1`, the growth inhibition is reported as 89.3% (active). In the case of `COC(=O)C(F)C(Br)C(=O)OC` (stereo unspecified), the growth inhibition is reported as 91.4% (active). For `c1ccc2c(NCCCCCCNc3c4ccccc4nc4ccccc34)c3ccccc3nc2c1`, the growth inhibition was 73.1% (active). In the case of `c1ccc2c(NCCCCCCCCNc3c4ccccc4nc4ccccc34)c3ccccc3nc2c1`, the growth inhibition is reported as 80.2% (active). In the case of `CN(Cc1ccccc1)CC(O)c1ccc(Cl)cc1` (stereo unspecified), the growth inhibition is reported as 60.5%. With `Br[C](Br)(Br)[Hg][c]1ccccc1` the growth inhibition was 89.1% (active). For `Cc1cc(N=Nc2ccccc2C)ccc1N`, the growth inhibition was 91.5% (active) and 90% (active). With `C/C(=N\N=C(/[Se])N1CC2CCC(CC2)C1)c1ccccn1` the growth inhibition was 90.3% (active). For `CCCCCCCCCC[Se]C#N`, the growth inhibition was 99.5% (active). For `CNCC(O)c1ccc(O)c(O)c1.[Pt].c1ccc([PH+](c2ccccc2)c2ccccc2)cc1.c1ccc([PH+](c2ccccc2)c2ccccc2)cc1`, the growth inhibition was 98.8% (active). With `CCN(CC)CC.CCOc1ccc(NC(=O)N=C=[N-])cc1.[CH-]1CCCCC1.[CH-]1CCCCC1.[CH-]1CCCCC1.[Cl-].[Sn+4]` the growth inhibition was 89.2% (active). In the case of `Cc1cc(N(C)C)c2ccccc2[n+]1CCCCCCCCCC[n+]1c(C)cc(N(C)C)c2ccccc21`, the growth inhibition is reported as 89.5% (active). For `CCC[CH2][Sn]1([CH2]CCC)[O]CC(CN2CCCC2)[O]1` (stereo unspecified), the growth inhibition was 86.9% (active). With `N#Cc1ccc([Se]c2ccccc2)cc1` the growth inhibition was 77.9% (active). In the case of `O=c1ssc(Cl)c1Cl`, the growth inhibition is reported as 87.6% (active). In the case of `Nc1nc(N)c(-c2ccc(Cl)c(Cl)c2)c(CP(Cl)(Cl)(Cl)Br)n1`, the growth inhibition is reported as 51.4%. With `Cc1ccc(P(c2ccc(C)cc2)c2ccc(C)cc2)cc1` the growth inhibition was 75.8% (active). `O=C(O)c1ccccc1[Se][Se]c1ccccc1C(=O)O` showed a growth inhibition of 34.1%. In the case of `CC1CC(C)CC(C)C(O)/C(C#N)=C/C=C/CC(C2CCCC2C(=O)O)OC(=O)CC(O)C(C)C1` (stereo unspecified), the growth inhibition is reported as 93.3% (active). In the case of `CCC[CH2][Pb]([Cl])([CH2]CCC)[CH2]CCC`, the growth inhibition is reported as 89.9% (active). With `CNC(Cc1ccccc1)c1ccc(OC)c(OC)c1` (stereo unspecified) the growth inhibition was 14.3%. Compound `CC1C(=O)OCC1(C)O` (stereo unspecified) has a growth inhibition of 46%. In the case of `O=C(Nc1ccccc1)c1cc([N+](=O)[O-])ccc1O`, the growth inhibition is reported as 90.5% (active). Work on `N=P(c1ccccc1)(c1ccccc1)c1ccccc1` (tested in a mixture with another compound) yielded a growth inhibition of 19.1%.

Same assay, conditions: S. cerevisiae bub3 mutant strain, at 100.0 µM, stronger effect = higher value
For `O=C(O)c1ccccc1.[Ag]`, the growth inhibition was 99% (active). With `CC(=O)[O-].O=C([CH-]C(=O)c1ccccc1)c1ccccc1.O=C([CH-]C(=O)c1ccccc1)c1ccccc1.[Sm+3]` the growth inhibition was 98% (active). For `C=C[C@H]1CN2CC[C@H]1C[C@@H]2[C@@H](O)c1ccnc2ccccc12`, the growth inhibition was 1%. In the case of `O=c1c2ccccc2[se]n1-c1cccnc1`, the growth inhibition is reported as 91% (active). In the case of `[Pt].c1ccc(P(CCP(c2ccccc2)c2ccccc2)CCP(c2ccccc2)c2ccccc2)cc1`, the growth inhibition is reported as 95% (active). With `CC12CCC(C1)C(C)(C)C2OC(=O)c1ccccc1N` (stereo unspecified) the growth inhibition was 79% (active). For `OC1(c2ccccc2)CC2CCC(C1)N2CCCC(O)(c1ccccc1)c1ccccc1` (stereo unspecified), the growth inhibition was 80% (active). In the case of `COC(=O)C(F)C(Br)C(=O)OC` (stereo unspecified), the growth inhibition is reported as 97% (active). With `CCCCCCCCCC[Se]C#N` the growth inhibition was 90% (active). For `CNCC(O)c1ccc(O)c(O)c1.[Pt].c1ccc([PH+](c2ccccc2)c2ccccc2)cc1.c1ccc([PH+](c2ccccc2)c2ccccc2)cc1`, the growth inhibition was 96% (active). `Nc1nc(N)c(-c2ccc(Cl)c(Cl)c2)c(CP(Cl)(Cl)(Cl)Br)n1` showed a growth inhibition of 55%. With `Cc1ccc(P(c2ccc(C)cc2)c2ccc(C)cc2)cc1` the growth inhibition was 75% (active). In the case of `CC1CC(C)CC(C)C(O)/C(C#N)=C/C=C/CC(C2CCCC2C(=O)O)OC(=O)CC(O)C(C)C1` (stereo unspecified), the growth inhibition is reported as 98% (active).
